# Sampled rows, rich in hits. Any-hit rate of the full collection: about 12%.
# JMJD2A Tudor: inhibitors of human JMJD2A Tudor domain. O75164. AlphaScreen JMJD2A-Tudor / H3K4me3 peptide binding. Potency, µM (titrated, usually from 114 µM), without a hit: at the top dose activity change, negative = inhibition, actives largely listed as inhibitors. actives 4.4% (n = 390,000); note: % is set by controls: 0 for no effect and ±100 for the full control effect; nearly all actives have a fitted effect of over 50% in size
# Sfp PPTase inh: blocks B. subtilis Sfp PPTase activity; AID 1490; Potency, µM, for the others: largest response in the series, negative = inhibition, usual class: inhibitors; Biochemical Sfp PPTase activity, qHTS; actives 3.5% (n = 310,000);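 note: the enzyme is Sfp with the accession as filed and its product quenches rhodamine fluorescence; 0% = enzyme reaction without inhibitor and -100% = no enzyme wells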
#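 With Hepes-Na pH 7.6 buffer containing 10 mM MgCl2, Sfp (15 nM) modified BHQ-2-YbbR (12.5 uM) using rhodamine-CoA (5 uM). Two reads 30 minutes apart at 525/598 nm yielded each well's rate.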
# BAZ2B block: inhibitors of human BAZ2B bromodomain; AID 504333; Potency, µM (top dose mostly 114 µM), for inactives: at the highest dose activity change, negative = inhibition, actives largely listed as inhibitors; actives 4.4% (n = 360,000); Q9UIF8; AlphaScreen BAZ2B-H3K14Ac peptide displacement; note: % is set by controls: 0 for no effect and ±100 for the full control effect; nearly all actives have a fitted effect of over 60% in size
# Target sequence (Q9UIF8 whole entry, looked up): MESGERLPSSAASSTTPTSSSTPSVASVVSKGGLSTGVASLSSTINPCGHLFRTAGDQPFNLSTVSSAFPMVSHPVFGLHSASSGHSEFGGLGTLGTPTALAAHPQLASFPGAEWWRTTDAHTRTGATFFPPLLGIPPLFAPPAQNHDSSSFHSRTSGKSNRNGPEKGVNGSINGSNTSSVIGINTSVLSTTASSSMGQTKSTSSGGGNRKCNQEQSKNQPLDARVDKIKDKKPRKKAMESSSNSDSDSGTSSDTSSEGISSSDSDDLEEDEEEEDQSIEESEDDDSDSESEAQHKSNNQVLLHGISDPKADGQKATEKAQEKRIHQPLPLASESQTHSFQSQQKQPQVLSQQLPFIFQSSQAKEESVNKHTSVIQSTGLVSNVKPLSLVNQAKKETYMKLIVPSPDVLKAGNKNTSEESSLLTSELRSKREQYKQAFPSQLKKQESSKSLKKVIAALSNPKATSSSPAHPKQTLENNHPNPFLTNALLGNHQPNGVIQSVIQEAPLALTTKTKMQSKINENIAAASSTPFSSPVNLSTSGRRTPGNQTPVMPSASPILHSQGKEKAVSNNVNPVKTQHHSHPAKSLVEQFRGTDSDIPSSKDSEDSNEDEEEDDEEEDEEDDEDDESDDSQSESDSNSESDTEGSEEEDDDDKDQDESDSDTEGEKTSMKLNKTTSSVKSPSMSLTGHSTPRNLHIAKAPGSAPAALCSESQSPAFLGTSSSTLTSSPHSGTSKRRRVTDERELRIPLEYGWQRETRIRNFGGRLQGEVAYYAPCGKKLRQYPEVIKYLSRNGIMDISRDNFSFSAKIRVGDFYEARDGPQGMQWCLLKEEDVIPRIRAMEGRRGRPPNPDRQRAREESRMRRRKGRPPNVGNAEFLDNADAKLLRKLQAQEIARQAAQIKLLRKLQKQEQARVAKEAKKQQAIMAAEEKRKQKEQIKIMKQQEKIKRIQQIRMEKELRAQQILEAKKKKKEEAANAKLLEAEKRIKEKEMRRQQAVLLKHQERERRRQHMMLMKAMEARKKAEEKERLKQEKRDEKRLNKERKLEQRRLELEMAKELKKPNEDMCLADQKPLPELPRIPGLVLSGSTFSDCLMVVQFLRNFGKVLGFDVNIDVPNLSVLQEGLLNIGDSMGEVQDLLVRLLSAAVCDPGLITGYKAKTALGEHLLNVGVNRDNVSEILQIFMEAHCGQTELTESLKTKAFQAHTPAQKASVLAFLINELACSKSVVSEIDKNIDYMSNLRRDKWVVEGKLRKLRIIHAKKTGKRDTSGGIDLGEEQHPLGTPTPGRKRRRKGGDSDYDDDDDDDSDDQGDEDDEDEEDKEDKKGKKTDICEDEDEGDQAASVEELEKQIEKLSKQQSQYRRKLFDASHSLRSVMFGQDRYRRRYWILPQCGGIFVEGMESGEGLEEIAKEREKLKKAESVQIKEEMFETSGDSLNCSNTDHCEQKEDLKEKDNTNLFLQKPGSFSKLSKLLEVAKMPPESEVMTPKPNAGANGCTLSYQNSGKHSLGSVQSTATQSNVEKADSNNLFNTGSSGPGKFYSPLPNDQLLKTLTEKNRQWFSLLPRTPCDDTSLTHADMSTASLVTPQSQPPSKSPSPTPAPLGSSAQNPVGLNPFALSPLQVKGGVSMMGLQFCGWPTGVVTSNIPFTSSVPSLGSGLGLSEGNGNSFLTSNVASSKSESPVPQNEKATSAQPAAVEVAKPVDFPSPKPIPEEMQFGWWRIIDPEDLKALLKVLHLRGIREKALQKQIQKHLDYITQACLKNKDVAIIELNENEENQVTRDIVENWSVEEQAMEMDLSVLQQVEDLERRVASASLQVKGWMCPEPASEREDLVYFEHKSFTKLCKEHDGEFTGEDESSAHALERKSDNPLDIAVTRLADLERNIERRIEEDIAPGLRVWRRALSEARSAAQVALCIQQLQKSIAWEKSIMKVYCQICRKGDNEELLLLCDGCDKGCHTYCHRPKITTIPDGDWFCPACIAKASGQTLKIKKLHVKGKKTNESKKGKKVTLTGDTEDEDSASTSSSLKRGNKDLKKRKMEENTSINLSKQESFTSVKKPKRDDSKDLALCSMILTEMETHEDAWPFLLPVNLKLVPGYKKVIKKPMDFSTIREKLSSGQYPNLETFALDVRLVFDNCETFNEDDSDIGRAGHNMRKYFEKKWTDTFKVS
#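 Complex of BAZ2B and biotin-H3K14Ac (50 nM apiece) forms over 30 min at RT, then faces library compounds up to 110 uM for another 30 min; AlphaScreen beads added, 20 min dark incubation, luminescence read.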
# L3MBTL1 inh: L3MBTL1 (human) inhibition | AlphaScreen L3MBTL1–H3K9me1 peptide binding | Q9Y468 | Potency, µM (doses to about 57.1 µM), without a hit: at the highest dose activity, negative = inhibition, actives largely listed as inhibitors | actives 0.66% (n = 230,000); note: % is set by controls: 0 for no effect and ±100 for the full control effect; nearly all actives have a fitted effect of over 60% in size
#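 L3MBTL1 (50 nM) pre-complexed 30 min with biotinylated H3(1-15)K9me1 peptide (75 nM), then compounds added for 30 min at room temperature; AlphaScreen streptavidin donor/nickel chelate acceptor beads (10 ug/mL final) read after 30 min dark incubation.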
# G9a inh: blocks human histone lysine methyltransferase G9a; Potency, µM (doses to about 102 µM), without a hit: at the top dose activity, negative = inhibition, most hits filed as inhibitors; AID 504332; Q96KQ7; G9a H3K9 monomethylation, AlphaScreen, 2 h; actives 8.8% (n = 350,000); note: % is set by controls: 0 for no effect and ±100 for the full control effect; nearly all actives have a fitted effect of over 75% in size
#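 Methyltransferase reactions run at room temperature for 2 h (20 nM enzyme, 500 nM biotin-H3K9 peptide, 20 uM SAM) after a 15 min compound preincubation; product detected by AlphaScreen beads and anti-H3K9me1 antibody.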
# HP1b binding inh: inhibitors of HP1-beta chromodomain binding to methylated histone tails. P83916. Potency, µM (highest dose often 114 µM), for the others: at the highest dose activity change, negative = inhibition, hits mostly inhibitors. actives 0.56% (n = 390,000). AlphaScreen HP1-beta / biotin-H3K9me3 peptide binding. AID 540317; note: nearly all actives have a fitted effect of over 70% in size
#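 HP1-beta protein (50 nM final) preincubated 30 min at room temperature with biotinylated H3(1-18)K9me3 peptide (50 nM) in PBS pH 7.4, 0.01% Tween-20, then compound added for 30 min. AlphaScreen streptavidin donor/nickel chelate acceptor beads (10 ug/mL final), 30 min dark, luminescence read.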
# Numbers without * were called inactive; ? = inconclusive; . = not tested or not shown; [ ] = remark or other dose. Calls come from the whole dose curve; as a rule, active = well fitted curve in the direction sought with a large enough effect; inconclusive = small, poorly fitted or top-dose-only effect, or another doubt; inactive = no such curve, though single readings can be large; an effect the other way counts as inactive or inconclusive. Potency is the fitted concentration of half-maximal effect.
SMILES,JMJD2A Tudor,Sfp PPTase inh,BAZ2B block,L3MBTL1 inh,G9a inh,HP1b binding inh
O=C1c2ccccc2C(Nc2cccnc2)N1Cc1ccc2c(c1)OCO2 (stereo unspecified),-17%,21%,2%,-15%,?,12%
COC(=O)c1nn(-c2ccc(C)cc2)ccc1=O,-14%,15%,-7%,0%[11.4 µM],4%,39%
O=S(=O)(Cc1ccccc1)C(CCCc1ccccc1)S(=O)(=O)Cc1ccccc1,4%,.,.,.,.,68%
COc1ccc(OC)c(S(=O)(=O)Nc2ccc(-c3ccc4nncn4n3)cc2)c1,-1%,.,0%,0%,13µM*,?
Cc1cc(=O)n2[nH]c(-c3ccc(C(C)(C)C)cc3)cc2n1,-12%,12%,-2%,2%,7%,5%
COc1cccc(/C=C/C(=C2\C(=O)N(c3ccccc3)N=C2C)c2ccc(Br)cc2)c1OC,?,.,.,.,.,40µM*
O=C(O)c1ccc(-n2cccn2)nc1,-16%,-14%,5%,10%,.,1%
COc1ccc(C(=O)NCCn2cc(SCC(=O)Nc3cccc(C)c3)c3ccccc32)cc1,-16%,.,50µM*,.,-31%[59 µM],33%
Cc1cc(C)n(CC(=O)NNC(=O)c2ccc(NC(=O)CC#N)cc2)n1,5%,.,1%,0%,?,36%
COc1ccc(-c2nc3cnc(N4CCN(C)CC4)nc3n(C)c2=O)cc1,.,27%,.,.,-8%[0.501 µM],.
Cc1cccc(NC(=O)CSc2ccc(-c3ccccn3)nn2)c1C,8.9µM*,-5%,2.8µM*,.,7%,28%
O=C(O)CC(NC(=O)C12CC3CC(CC(C3)C1)C2)c1cc([N+](=O)[O-])ccc1Cl (stereo unspecified),56µM*,-17%,-38%,.,-15%,-1%
Cc1cccc2cc(C#N)c(NCCCNS(=O)(=O)c3ccc(Cl)cc3)nc12,71%,15%,60%,.,76%[12.7 µM],135%
CCCC(=O)NNC(=O)CC(=O)Nc1ccccc1C(=O)O,-13%,22%,-21%,4%,50µM*,4%[57 µM]
Cc1oc2cc([N+](=O)[O-])c(O)c([N+](=O)[O-])c2c1C(=O)c1ccc(Cl)cc1,50µM*,?,32µM*,-15%,.,?
CCC/C=C(\CCC)C(NC(=O)Oc1ccc(F)cc1)c1ccc(C(=O)OC)cc1 (stereo unspecified),.,14%,.,.,.,.
COc1cccc(-c2nccc(-n3ccnc3)n2)c1,.,-28%,.,.,.,.
CC(=O)OCCn1c2nc(=O)[nH]c(=O)c-2nc2cc(C)c(C)cc21,-24%,7%,7%,-10%,-23%,27%
CCCC(C)C(=O)Nc1nc(C)c(-c2csc(Nc3ccccc3OC)n2)s1 (stereo unspecified),?,?,?,-5%,7.9µM*,-17%
CN1CCN(S(=O)(=O)c2ccc(NC(=S)NC(=O)c3ccccc3)cc2)CC1,-28%,?,?,.,?,-16%
S=c1[nH]nc(COc2ccccc2)n1/N=C/c1ccccc1Cl,56µM*,?,-22%,.,2.2µM*,-1%
NNc1cc(C(=O)O)ccc1Cl,25µM*,?,?,-8%,.,?
COc1cc(OC)cc(C(=O)Nn2cc(C(=O)Nc3c(F)cccc3F)c3ccccc3c2=O)c1,-22%,22%,-27%,-15%,?,11%
CN(Cc1ccccc1)C(=O)c1ccc(CSc2nc3cccnc3n2Cc2ccccc2)cc1,-32%,.,-12%,.,-22%[59 µM],21%
Cc1ccc2cc(C3C(C#N)=C(N)Oc4c3ccc3cccnc43)c(=O)[nH]c2c1 (stereo unspecified),?,10µM*,?,29%,-20%[0.0925 µM],29%
SMILES,JMJD2A Tudor,Sfp PPTase inh,BAZ2B block,L3MBTL1 inh,G9a inh,HP1b binding inh
O=C(NC(=S)NN1CCCCC1c1cccnc1)c1ccc(Br)cc1 (stereo unspecified),-15%,-11%,0%,-10%,45µM*,12%
Fc1ccccc1Nc1n[nH]c(=S)s1,2.8µM*,50µM*,50µM*,-1%,2.8µM*,45µM*
COc1ccccc1CCn1c(=O)c(-c2cccs2)nc2cncnc21,.,3%,.,.,0%[0.501 µM],.
CCOC(=O)c1c(-c2ccccc2)oc2cc(CN(C)C)c(O)c(CN(C)C)c12,50µM*,.,.,.,.,-18%
S=c1[nH]nc(C2CC2c2ccc(Cl)cc2)n1-c1ccc(Cl)cc1 (stereo unspecified),?,5%,?,-12%,?,-21%
O=[N+]([O-])c1cccnc1N1CCN(Cc2ccc3c(c2)OCO3)CC1,?,-16%,6%[0.457 µM],?,?,?
Cc1nc(N2CCOCC2)c2nc(-c3ccccc3)n(CCCN3CCCCC3C)c2n1 (stereo unspecified),.,19%,.,.,.,.
COc1ccccc1Nc1ncccc1C(=O)O,-16%,-2%,-4%,-2%,-17%[59 µM],7%
O=C1NCCN1c1ncc([N+](=O)[O-])s1,-9%,13%,6%,13%,-1%[59 µM],16%
CN1CCC(OC(c2ccccc2)c2ccccc2)CC1,-3%,13%,4%,?,-36%[2.33 µM],29%
O=C(N/N=C/c1ccc(Cl)cc1Cl)c1cccc(N2CCCC2=O)c1,-11%,-42%,-8%,.,-4%,9%
COc1ccc(-n2cc(-c3ccccc3)[nH]c2=S)cc1,8.9µM*,-26%,?,-9%,1.6µM*,-7%
Cc1ccccc1NC(=O)c1cccc(Cn2cc(Br)c([N+](=O)[O-])n2)c1,-5%,1%,-3%,-2%,19%[12.7 µM],13%
O=C(O)/C=C/C(=O)Nc1ccc(OC(F)(F)Cl)cc1,0%,11%,-39%,-3%,45µM*,27%
Cc1[nH]n(-c2ncc(-c3ccccc3)s2)c(=O)c1C(c1ccc(Cl)cc1)C(C#N)C#N (stereo unspecified),40µM*,?,40µM*,-17%,?,?
COc1ccccc1NC(=O)CSc1nc2ccccc2c2nc(-c3ccccc3)nn12,32µM*,.,-2%,.,6%[59 µM],28%
Cc1cc(Sc2nc(N)ncc2[N+](=O)[O-])ncn1,1%,22µM*,?,0%,32µM*,33%
CCOc1ccc2nc(SCC(=O)N(CCOC)c3c(N)n(Cc4ccccc4)c(=O)[nH]c3=O)[nH]c2c1,6%,.,-4%,4%,10µM*,45%
CCN(CC)c1ccc(/C=C(\C#N)c2nc(-c3cccs3)c(NC(C)=O)s2)cc1,.,?,20µM*,?,10µM*,.
CCC(=O)Oc1c(Sc2ccc(Cl)cc2)c(C)nn1C(C)(C)C,65%,.,100%,.,48%[59 µM],82%
CCCCCCNC(=O)N[C@@H](C(=O)NCCC[C@H]1CN2C(=NC[C@@H]2Cc2ccccc2)N1CCc1cccc(OC)c1)C(C)C,5µM*,3.5µM*,25µM*,.,?,?
